According to the supplement of paper PMC7411054:
Where a name gives a salt, the structure may show the parent alone.

Assays:
Test in all cases: phenotypically active (imaging signature differs from DMSO and reproducible) at any of 0.3-9 uM (binary (1 = active, 0 = inactive)); higher = active
Details in all cases: treatment time: 24 h
A549-ACTB-RAB5A = system: A549-ACTB-RAB5A
Outline: (§1)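 Fifteen gene-edited A549, HepG2 and WPMY1 reporter lines (BFP segmentation plus GFP and RFP/FusionRed markers) were treated at 0.3, 1, 3 or 9 µM for 24 h, four wells each, then imaged live. Live-cell features per well were normalised to DMSO control wells. Deviation required ≥3 of 4 wells beyond the 95th percentile of DMSO Euclidean distances, and reproducibility required median replicate Pearson correlation above the 95th percentile of non-replicates. Phenotypic activity needed both criteria.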

A549-CANX-COX4 = system: A549-CANX-COX4
Outline: as §1

A549-GM130-SQSTM1 = system: A549-GM130-SQSTM1
Outline: as §1

A549-TP53BP1-CLTA = system: A549-TP53BP1-CLTA
Outline: as §1

A549-TUBA1B-RELA = system: A549-TUBA1B-RELA
Outline: as §1

HepG2-ACTB-RAB5A = system: HepG2-ACTB-RAB5A
Outline: as §1

HepG2-CANX-COX4 = system: HepG2-CANX-COX4
Outline: as §1

HepG2-GM130-SQSTM1 = system: HepG2-GM130-SQSTM1
Outline: as §1

HepG2-TP53BP1-CLTA = system: HepG2-TP53BP1-CLTA
Outline: as §1

HepG2-TUBA1B-RELA = system: HepG2-TUBA1B-RELA
Outline: as §1

WPMY1-ACTB-RAB5A = system: WPMY1-ACTB-RAB5A
Outline: as §1

WPMY1-CANX-COX4 = system: WPMY1-CANX-COX4
Outline: as §1

WPMY1-GM130-SQSTM1 = system: WPMY1-GM130-SQSTM1
Outline: as §1

WPMY1-TP53BP1-CLTA = system: WPMY1-TP53BP1-CLTA
Outline: as §1

WPMY1-TUBA1B-RELA = system: WPMY1-TUBA1B-RELA
Outline: as §1

Measured: phenotypically active

COc1cc2c(cc1OC)CC(=O)N(CCCN(C)C[C@H]1Cc3cc(OC)c(OC)cc31)CC2 [ivabridine]
inactive: A549-ACTB-RAB5A 0 | A549-CANX-COX4 0 | A549-GM130-SQSTM1 0 | A549-TP53BP1-CLTA 0 | A549-TUBA1B-RELA 0 | HepG2-ACTB-RAB5A 0 | HepG2-CANX-COX4 0 | HepG2-GM130-SQSTM1 0 | HepG2-TP53BP1-CLTA 0 | HepG2-TUBA1B-RELA 0 | WPMY1-ACTB-RAB5A 0 | WPMY1-CANX-COX4 0 | WPMY1-GM130-SQSTM1 0 | WPMY1-TP53BP1-CLTA 0 | WPMY1-TUBA1B-RELA 0

Cc1c(F)cc(C(=O)NC2CC2)cc1-c1ccc(C(=O)NCC(C)(C)C)cn1 [losmapimod]
inactive: A549-ACTB-RAB5A 0 | A549-CANX-COX4 0 | A549-GM130-SQSTM1 0 | A549-TP53BP1-CLTA 0 | A549-TUBA1B-RELA 0 | HepG2-ACTB-RAB5A 0 | HepG2-CANX-COX4 0 | HepG2-GM130-SQSTM1 0 | HepG2-TP53BP1-CLTA 0 | HepG2-TUBA1B-RELA 0 | WPMY1-ACTB-RAB5A 0 | WPMY1-CANX-COX4 0 | WPMY1-GM130-SQSTM1 0 | WPMY1-TP53BP1-CLTA 0 | WPMY1-TUBA1B-RELA 0

COc1ccc([C@@H]2CC(=O)c3c(O)cc(O)cc3O2)cc1O [Hesperetin]
inactive: A549-ACTB-RAB5A 0 | A549-CANX-COX4 0 | A549-GM130-SQSTM1 0 | A549-TP53BP1-CLTA 0 | A549-TUBA1B-RELA 0 | HepG2-ACTB-RAB5A 0 | HepG2-CANX-COX4 0 | HepG2-GM130-SQSTM1 0 | HepG2-TP53BP1-CLTA 0 | HepG2-TUBA1B-RELA 0 | WPMY1-ACTB-RAB5A 0 | WPMY1-CANX-COX4 0 | WPMY1-GM130-SQSTM1 0 | WPMY1-TP53BP1-CLTA 0 | WPMY1-TUBA1B-RELA 0

COc1ccc(C(=O)Nc2sc3c(c2C(N)=O)CCCC3)cc1OC
inactive: A549-ACTB-RAB5A 0 | A549-CANX-COX4 0 | A549-GM130-SQSTM1 0 | A549-TP53BP1-CLTA 0 | A549-TUBA1B-RELA 0 | HepG2-ACTB-RAB5A 0 | HepG2-CANX-COX4 0 | HepG2-GM130-SQSTM1 0 | HepG2-TP53BP1-CLTA 0 | HepG2-TUBA1B-RELA 0 | WPMY1-ACTB-RAB5A 0 | WPMY1-CANX-COX4 0 | WPMY1-GM130-SQSTM1 0 | WPMY1-TP53BP1-CLTA 0 | WPMY1-TUBA1B-RELA 0

COC(=O)c1c(-c2cc(OC)c(OC)c(OC)c2)c2ccnc(OCc3ncccn3)c2c(=O)n1Cc1ccnc(C)c1 [T 0156 hydrochloride]
inactive: A549-ACTB-RAB5A 0 | A549-CANX-COX4 0 | A549-GM130-SQSTM1 0 | A549-TP53BP1-CLTA 0 | A549-TUBA1B-RELA 0 | HepG2-ACTB-RAB5A 0 | HepG2-CANX-COX4 0 | HepG2-GM130-SQSTM1 0 | HepG2-TP53BP1-CLTA 0 | HepG2-TUBA1B-RELA 0 | WPMY1-ACTB-RAB5A 0 | WPMY1-CANX-COX4 0 | WPMY1-GM130-SQSTM1 0 | WPMY1-TP53BP1-CLTA 0 | WPMY1-TUBA1B-RELA 0

CCCCCCOc1cc2c(cc1N(C)c1ncc(C(=O)O)cn1)C(C)(C)CCC2(C)C
inactive: A549-ACTB-RAB5A 0 | A549-CANX-COX4 0 | A549-GM130-SQSTM1 0 | A549-TP53BP1-CLTA 0 | A549-TUBA1B-RELA 0 | HepG2-ACTB-RAB5A 0 | HepG2-CANX-COX4 0 | HepG2-GM130-SQSTM1 0 | HepG2-TP53BP1-CLTA 0 | HepG2-TUBA1B-RELA 0 | WPMY1-ACTB-RAB5A 0 | WPMY1-CANX-COX4 0 | WPMY1-GM130-SQSTM1 0 | WPMY1-TP53BP1-CLTA 0 | WPMY1-TUBA1B-RELA 0

Nc1ccc(C(=O)O)c(O)c1 [aminosalicylate]
inactive: A549-ACTB-RAB5A 0 | A549-CANX-COX4 0 | A549-GM130-SQSTM1 0 | A549-TP53BP1-CLTA 0 | A549-TUBA1B-RELA 0 | HepG2-ACTB-RAB5A 0 | HepG2-CANX-COX4 0 | HepG2-GM130-SQSTM1 0 | HepG2-TP53BP1-CLTA 0 | HepG2-TUBA1B-RELA 0 | WPMY1-ACTB-RAB5A 0 | WPMY1-CANX-COX4 0 | WPMY1-GM130-SQSTM1 0 | WPMY1-TP53BP1-CLTA 0 | WPMY1-TUBA1B-RELA 0

CN(C)c1nc(N(C)C)nc(N(C)C)n1 [altretamine]
inactive: A549-ACTB-RAB5A 0 | A549-CANX-COX4 0 | A549-GM130-SQSTM1 0 | A549-TP53BP1-CLTA 0 | A549-TUBA1B-RELA 0 | HepG2-ACTB-RAB5A 0 | HepG2-CANX-COX4 0 | HepG2-GM130-SQSTM1 0 | HepG2-TP53BP1-CLTA 0 | HepG2-TUBA1B-RELA 0 | WPMY1-ACTB-RAB5A 0 | WPMY1-CANX-COX4 0 | WPMY1-GM130-SQSTM1 0 | WPMY1-TP53BP1-CLTA 0 | WPMY1-TUBA1B-RELA 0

CCCCC1=NC2(CCCC2)C(=O)N1Cc1ccc(-c2ccccc2-c2nnn[nH]2)cc1 [irbesartan]
inactive: A549-ACTB-RAB5A 0 | A549-CANX-COX4 0 | A549-GM130-SQSTM1 0 | A549-TP53BP1-CLTA 0 | A549-TUBA1B-RELA 0 | HepG2-ACTB-RAB5A 0 | HepG2-CANX-COX4 0 | HepG2-GM130-SQSTM1 0 | HepG2-TP53BP1-CLTA 0 | HepG2-TUBA1B-RELA 0 | WPMY1-ACTB-RAB5A 0 | WPMY1-CANX-COX4 0 | WPMY1-GM130-SQSTM1 0 | WPMY1-TP53BP1-CLTA 0 | WPMY1-TUBA1B-RELA 0

OCC(CO)N[C@H]1C[C@](O)(CO)[C@@H](O)[C@H](O)[C@H]1O [Voglibose]
inactive: A549-ACTB-RAB5A 0 | A549-CANX-COX4 0 | A549-GM130-SQSTM1 0 | A549-TP53BP1-CLTA 0 | A549-TUBA1B-RELA 0 | HepG2-ACTB-RAB5A 0 | HepG2-CANX-COX4 0 | HepG2-GM130-SQSTM1 0 | HepG2-TP53BP1-CLTA 0 | HepG2-TUBA1B-RELA 0 | WPMY1-ACTB-RAB5A 0 | WPMY1-CANX-COX4 0 | WPMY1-GM130-SQSTM1 0 | WPMY1-TP53BP1-CLTA 0 | WPMY1-TUBA1B-RELA 0
